Assay results from PubChem BioAssay (EPA / NIEHS).
Calls of active or inactive are those of the source. Rule for the calls: active = hit-call score of the fitted dose curve at least 0.9, where 1 is the maximum; inactive = score below 0.9.

Columns and labels:
Conditions in all cases: mRNA level, 48 h; actives raise or lower the signal
[1] = read-out: Ezrin (EZR), EZR (gene 7430); assay: LTEA_HepaRG_EZR: Life Technologies and Expression Analysis (LTEA) Assay for Ezrin (EZR) using HepaRG (AID 2283491)
Summary of the method: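 Differentiated human HepaRG cells, 48 h after plating, were exposed in serum-free induction medium for 48 hours to eight half-log concentrations up to 100 uM in 0.5% DMSO. EZR mRNA was measured by TaqMan qRT-PCR, normalized to ACTB, GAPDH and POLR2A, and fitted bidirectionally against DMSO.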

[2] = read-out: Cytochrome P450 3A7 (Homo sapiens) (UniProt P24462); assay: LTEA_HepaRG_CYP3A7: Life Technologies and Expression Analysis (LTEA) Assay for CYP3A7 using HepaRG (AID 2283492)
Summary of the method: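 Human HepaRG liver cells, 48 h post-plating, switched to serum-free induction medium and exposed in duplicate for 48 h. Dosing: 100 uM top, half-log dilutions, 8 points, 0.5% DMSO vehicle. Read-out: CYP3A7 mRNA, gain or loss fitted against DMSO baseline.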

CYP3A5 (gene 1577) = assay: LTEA_HepaRG_CYP3A5: Life Technologies and Expression Analysis (LTEA) Assay for CYP3A5 using HepaRG (AID 2283493)
Summary of the method: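 mRNA levels were quantified by qRT-PCR on Fluidigm arrays and normalized to three housekeeping genes. Differentiated HepaRG cells received 48 h exposure (top 100 uM, half-log steps, 0.5% DMSO vehicle, duplicate); bidirectional fitting versus DMSO.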

[3] = read-out: Fatty Acid-Binding Protein 1 (FABP1), FABP1 (gene 2168); assay: LTEA_HepaRG_FABP1: Life Technologies and Expression Analysis (LTEA) Assay for Fatty Acid-Binding Protein 1 (FABP1) using HepaRG (AID 2283494)
Summary of the method: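 Values reflect bidirectional concentration-response fitting of FABP1 mRNA change against 0.5% DMSO controls. Human HepaRG cultures received eight half-log doses (top 100 uM) for 48 h; expression quantified by TaqMan qRT-PCR with housekeeping-gene normalization.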

[4] = read-out: Cytochrome P450 4A22 (Homo sapiens) (UniProt Q5TCH4); assay: LTEA_HepaRG_CYP4A22: Life Technologies and Expression Analysis (LTEA) Assay for Cytochrome P450 4A22 (CYP4A22) using HepaRG (AID 2283495)
Summary of the method: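 Readout is CYP4A22 transcript induction or loss, quantified by qRT-PCR and normalized to ACTB, GAPDH and POLR2A. Human HepaRG cells receive test chemicals for 48 h at eight half-log concentrations from 100 uM in 0.5% DMSO.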

[5] = read-out: Cytochrome P450 7A1 (Homo sapiens) (UniProt P22680); assay: LTEA_HepaRG_CYP7A1: Life Technologies and Expression Analysis (LTEA) Assay for Cytochrome P450 7A1 (CYP7A1) using HepaRG (AID 2283496)
Summary of the method: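 HepaRG, 48 h exposure, 8-pt half-log series from 100 uM, 0.5% DMSO vehicle, duplicates. Readout: TaqMan qRT-PCR mRNA vs three housekeeping genes; bidirectional curve fit against DMSO baseline.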

[6] = read-out: Glutathione S-Transferase (GSTA2), GSTA2 (gene 2939); assay: LTEA_HepaRG_GSTA2: Life Technologies and Expression Analysis (LTEA) Assay for Glutathione S-Transferase (GSTA2) using HepaRG (AID 2283497)
Summary of the method: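 Oxidative-stress marker GSTA2 is quantified by TaqMan qRT-PCR in HepaRG cultures treated 48 h across an eight-point range to 100 uM. Expression is normalized to endogenous controls and compared with 0.5% DMSO vehicle.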

[7] = read-out: growth arrest and DNA damage 45 (GADD45G), GADD45G (gene 10912); assay: LTEA_HepaRG_GADD45G: Life Technologies and Expression Analysis (LTEA) Assay for growth arrest and DNA damage 45 (GADD45G) using HepaRG (AID 2283499)
Summary of the method: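 Gain or loss of GADD45G mRNA, quantified by TaqMan qRT-PCR against three housekeeping genes, is fitted in both directions relative to 0.5% DMSO. Human HepaRG cultures receive test chemical for 48 h at up to 100 uM.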

[8] = read-out: Glutamate-cysteine ligase regulatory (GCLM), GCLM (gene 2730); assay: LTEA_HepaRG_GCLM: Life Technologies and Expression Analysis (LTEA) Assay for Glutamate-cysteine ligase regulatory (GCLM) using HepaRG (AID 2283500)
Summary of the method: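 GCLM expression quantified by qRT-PCR, normalized to three housekeeping genes, after 48 h chemical treatment of HepaRG cells in duplicate at 8 concentrations (top 100 uM, half-log steps, 0.5% DMSO). Changes fitted both directions against vehicle.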

[9] = read-out: Glutamate-cysteine ligase catalytic (GCLC), GCLC (gene 2729); assay: LTEA_HepaRG_GCLC: Life Technologies and Expression Analysis (LTEA) Assay for Glutamate-cysteine ligase catalytic (GCLC) using HepaRG (AID 2283498)
Summary of the method: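 Oxidative-stress marker GCLC is measured as mRNA change in human HepaRG liver cells after 48 h chemical treatment in 0.5% DMSO, eight concentrations from 100 uM. Activity is fitted bidirectionally against vehicle.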

Measured: AC50

Chain of Cytochrome P450 3A7 (Homo sapiens) (P24462 whole entry, looked up): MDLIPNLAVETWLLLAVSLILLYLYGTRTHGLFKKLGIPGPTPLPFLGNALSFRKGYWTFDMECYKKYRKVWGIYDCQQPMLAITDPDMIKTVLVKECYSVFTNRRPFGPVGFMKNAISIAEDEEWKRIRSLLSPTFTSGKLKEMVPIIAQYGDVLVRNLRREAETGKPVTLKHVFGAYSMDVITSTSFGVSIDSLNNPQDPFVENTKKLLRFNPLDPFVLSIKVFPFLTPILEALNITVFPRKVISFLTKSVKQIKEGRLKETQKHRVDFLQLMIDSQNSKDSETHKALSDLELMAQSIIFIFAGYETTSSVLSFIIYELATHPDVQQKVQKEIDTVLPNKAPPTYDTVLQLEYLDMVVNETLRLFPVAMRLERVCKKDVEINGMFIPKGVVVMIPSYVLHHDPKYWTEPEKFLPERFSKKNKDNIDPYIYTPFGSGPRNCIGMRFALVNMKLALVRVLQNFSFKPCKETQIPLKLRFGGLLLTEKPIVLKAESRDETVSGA

CC(C)c1cccc(C(C)C)c1
not listed: [9]
inactive: all other assays above

CC1(C)C(=O)NC(=O)N1CO
not listed: [6]
inactive: all other assays above

CCCCOC(=O)CCCCC(=O)OCCCC
not listed: [6]
inactive: all other assays above

N[C@@H](Cc1c[nH]c2ccccc12)C(=O)O
not listed: [6]
inactive: all other assays above

CN(C)CCCN(C)CCCN(C)C
inactive: all assays above

CC(C)OC(=O)C(C)(C)Oc1ccc(C(=O)c2ccc(Cl)cc2)cc1
active: [1] 0.536 µM | [3] 50 µM | [4] 2.19 µM
not listed: [9]
inactive: all other assays above

COc1ccc(C(=O)Nc2nc3ccccc3c(NCc3ccccc3)c2C#N)cc1
inactive: [1] | [9]
active: [2] 14.3 µM | CYP3A5 (gene 1577) 2.67 µM | [3] 18 µM | [4] 27.1 µM | [5] 17.8 µM | [6] 20.5 µM | [7] 14.3 µM | [8] 10.9 µM

COc1ccc(OC(F)(F)F)cc1CN[C@H]1CCCN[C@H]1c1ccccc1
active: CYP3A5 (gene 1577) 78.5 µM | [3] 77.9 µM | [4] 15.8 µM | [9] 90.1 µM
not listed: [6]
inactive: all other assays above

S=c1[nH]c2ccccc2s1
not listed: [6] | [9]
inactive: all other assays above

O=C(NS(=O)(=O)/C=C/c1cccs1)c1ccc(F)cc1Br
active: [2] 5.96 µM | [3] 26.6 µM | [5] 27.9 µM
inactive: all other assays above

O=C1O[C@H]([C@H](O)CO)C(O)=C1O
inactive: all assays above

CCOCCOCCO
not listed: [9]
inactive: all other assays above

CC(=O)O
not listed: [9]
inactive: all other assays above

CC(C)c1cccc(C(C)C)c1NC(=O)NS(=O)(=O)c1cc(C(C)(C)O)co1
active: [3] 43.1 µM | [4] 31.6 µM
inactive: all other assays above

CCCCC(CC)CO (stereo unspecified)
inactive: all assays above

CC(=O)CC(c1ccccc1)c1c(O)c2ccccc2oc1=O (stereo unspecified)
active: [2] 34.7 µM
not listed: [6]
inactive: all other assays above

Oc1ccccc1O
not listed: [9]
inactive: all other assays above

O=C(O)c1[nH]n(-c2ccc(S(=O)(=O)O)cc2)c(=O)c1N=Nc1ccc(S(=O)(=O)O)cc1
not listed: [9]
inactive: all other assays above

O=NO
inactive: all assays above

Cc1occc(=O)c1O
inactive: all assays above

Oc1ccc(O)cc1
inactive: all assays above

CCc1nc(N)nc(N)c1-c1ccc(Cl)cc1
active: [4] 60.7 µM | [5] 2.6 µM | [7] 78.1 µM
not listed: [6]
inactive: all other assays above
